Results filed as inconclusive are left out. The source made the active and inactive calls. Unless noted, calls follow the shape of the dose curve; as a rule, active = well fitted curve in either direction with a large enough effect (not every such curve was filed as active); inconclusive = small, poorly fitted or top-dose-only effect, or another doubt; inactive = flat fitted curve, though single readings scatter.
Key:
[1] = molecular target: Lysosomal acid glucosylceramidase (Homo sapiens) (UniProt P04062); test: Glucocerebrosidase-p2 (AID 348; in the data active = potency below about 10 µM; also: potency is read from the fitted curve at half-maximal effect); settings: purified GBA, blue fluorogenic substrate, 40 min
Procedure, shortened: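 Normal human glucocerebrosidase (0.2 nM) with blue fluorogenic substrate (80 uM final) in citrate/phosphate pH 5.9 with 10mM sodium taurocholate, 0.01% tween-20; 40 min RT, NaOH/glycine stop; fluorescence Ex 365/Em 440; AC50 from a titration from 0.6 nM upwards.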

[2] = AP1 Signaling Pathway (AID 357); settings: ME-180 AP-1-bla reporter, EGF-induced, beta-lactamase ratio, 5 h; at 7.69 µM (top of the series) unless noted;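 also: ME-180 reporter cells stimulated with EGF at its EC50 level; % is scaled to controls: 0 for no effect and ±100 for the full control effect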
Procedure, shortened: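 Beta-lactamase reporter under AP-1 response element, ME-180 background. Stimulus: EC50 EGF. Compound exposure 5 h, 37 °C. Detection: CCF4, 2.5 h RT, 460/530 nm. Values: AC50 from titration.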

[3] = molecular target: Cytochrome P450 1A2 (Homo sapiens) (UniProt P05177); test: p450-cyp1a2 (AID 410; calls by dose curve; also: potency is read from the fitted curve at half-maximal effect;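 as to activity change, negative = inhibition: -100% = full effect of reference inhibitor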); settings: recombinant CYP1A2, luciferin-ME demethylation, luminescence; series mostly up to 57 µM
Procedure, shortened: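 O-Demethylation of luciferin 6' methyl ether by human CYP1A2 is monitored as luciferase luminescence. Substrate sits at Km (100uM); enzyme is 20nM. Values are scaled to 57 uM furafylline as maximal inhibition.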

[4] = Stat Signaling Pathway (AID 446); settings: ME-180 SIE beta-lactamase reporter, IL-6 stimulated, 5 h; at 7.69 µM (top of the series) unless noted;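 also: ME-180 cervical cancer cells given 40 pM IL-6 alongside compound; SIE-controlled beta-lactamase reporter measured as 460/530 nm FRET emission ratio; % is scaled to controls: 0 for no effect and ±100 for the full control effect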
Procedure, shortened: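 Overnight-plated ME-180 cells bearing a STAT Inducible Element beta-lactamase reporter; 5 h co-exposure to compound and 40 pM IL-6; values normalized to 300 pM IL-6 and 125 nM JAK inhibitor controls.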

[5] = molecular target: Glucocorticoid receptor (Homo sapiens) (UniProt P04150); test: GR-EFC Redistribution (AID 451; calls by dose curve; also: potency is read from the fitted curve at half-maximal effect); settings: CHO-K1 GR-EFC translocation, beta-gal luminescence, 2 h
Procedure, shortened: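 CHO-K1 cells expressing nuclear EA and GR-ED fragments of b-gal; compounds titrated up to 46 uM final, 2 h at 37 C. GR nuclear translocation read as complemented b-gal luminescence after 1 h RT detection.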

[6] = molecular target: Mitogen-activated protein kinase 10 (Mus musculus) (UniProt Q61831); test: JNK3 AlphaScreen Assay (AID 530); settings: JNK3 lysate, c-Jun phosphorylation; series mostly up to 57.1 µM;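 also: kinase came from lysate of stimulated human HepG2 cells; signal reports phosphorylation of biotinylated GST-cJun 1-79 at Ser73 with 10 µM ATP; % is scaled to controls: 0 for no effect and ±100 for the full control effect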
Procedure, shortened: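 Activity was read by AlphaScreen after JNK3-containing HepG2 lysate (cytokine pre-activated) phosphorylated biotinylated GST-cJun with 10 uM ATP at room temperature. Phospho-Ser73 cJun antibody with Protein-A acceptor beads provided detection.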

[7] = molecular target: 3',5'-cyclic-AMP phosphodiesterase 4B (Homo sapiens) (UniProt Q07343); test: qHTS Assay for Inhibitors of PDE-IV (AID 607; active = well fitted activation curve with a large enough effect in the main read-out, with a control signal flat, not every such curve was filed as active; also: % of control where 0% means no effect); settings: HEK293 ACTOne CNG channel cells, membrane potential fluorescence; series mostly up to 22.9 µM
Procedure, shortened: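 Live HEK293 cells with a modified cyclic nucleotide-gated (CNG) channel report intracellular cAMP via membrane-potential dye fluorescence (ex 535/em 590 nm). Endogenous PDE-IV was targeted. Compounds were tested at up to 22.9 uM final; RO 20-1724 100 uM served as control.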

[8] = qHTS Assay for Identification of Small Molecule Agonists for Hypoxia Response Element Signaling Pathway (AID 914; active = well fitted activation curve with a large enough effect in the signal ratio, with a control signal flat, not every such curve was filed as active; the % refers to the signal ratio; also: % of control where 0% means no effect); settings: ME-180 (cervical carcinoma) HRE-bla reporter, beta-lactamase ratio, CoCl2, 17 h; activation: stronger effect = higher value
Procedure, shortened: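 HRE-bla ME-180 cells, overnight plating in Opti-MEM with 0.5% dialyzed FBS; cpd titration + EC50 CoCl2, 17 h, 37 degrees Celsius; CCF4 2.5 h RT; 460/530 nm ratio; AC50.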

[9] = qHTS Assay for Lipid Storage Modulators (AID 1519; calls by dose curve); settings: Drosophila S3 cells, BODIPY lipid droplet/cell ratio, laser cytometry, cells loaded with oleic acid; for activity change, negative = inhibition: at 57.5 µM (top of the series)
Procedure, shortened: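 Cells seeded at 5,000 per well were treated with compounds over a concentration series and loaded with oleic acid (400 uM, as added). Lipid droplet fluorescence (488 nm excitation, 500-530 nm channel) was read by laser-scanning cytometry and normalized to 20 uM Triacsin C.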

[10] = Primary qHTS for small molecule stabilizers of the endoplasmic reticulum resident proteome: Secreted ER Calcium Modulated Protein (SERCaMP) assay (AID 1508630; active = well fitted curve in the direction sought with a large enough effect; an effect the other way counts as inactive or inconclusive; also: % is scaled to controls: 0 for no effect and ±100 for the full control effect); settings: SH-SY5Y GLuc-SERCaMP (Gaussia luciferase released on ER calcium loss) secretion, thapsigargin, luminescence; series mostly up to 38.4 µM
Procedure, shortened: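 The SH-SY5Y reporter protocol was run at 3 concentrations up to 38.3 uM (primary) or 11 concentrations (follow-up): 16 h compound, 100 nM thapsigargin for 4 h, then extracellular luciferase luminescence.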

[11] = molecular target: Cytochrome P450 3A4 (Homo sapiens) (UniProt P08684); test: qHTS Assay for Activators of Cytochrome P450 3A4 (AID 885; active = well fitted curve in the direction sought with a large enough effect; an effect the other way counts as inactive or inconclusive; also: nearly all actives have a fitted effect of over 65% in size); settings: recombinant CYP3A4, Luciferin-PPXE luminescence, 60 min; series mostly up to 57.1 µM
Procedure, shortened: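 Using 20nM recombinant human CYP3A4 in potassium phosphate (200mM), substrate Luciferin-PPXE at 25uM, luminescent luciferin detection followed a 60-min RT NADPH reaction; data scaled to 57 uM ketoconazole.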

[12] = molecular target: Cytochrome P450 2C19 (Homo sapiens) (UniProt P33261); test: qHTS Assay for Inhibitors and Substrates of Cytochrome P450 2C19 (AID 899; active = well fitted curve in the direction sought with a large enough effect; an effect the other way counts as inactive or inconclusive; also: nearly all actives have a fitted effect of over 60% in size; also: potency is read from the fitted curve at half-maximal effect); settings: recombinant CYP2C19, luciferin-H EGE luminescence; series mostly up to 57.1 µM
Procedure, shortened: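 Luminescent read-out of luciferin formed from Luciferin-H EGE (10uM, equal to KM). Enzyme 5nM in 50mM KPO4; compound added, 10 min at 37C, then NADPH regenerating system for 60 min at 37C. Full inhibition defined by 57uM ketoconazole.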

[13] = molecular target: Cytochrome P450 3A4 (Homo sapiens) (UniProt P08684); test: qHTS Assay for Inhibitors and Substrates of Cytochrome P450 3A4 (AID 884; active = well fitted curve in the direction sought with a large enough effect; an effect the other way counts as inactive or inconclusive; also: nearly all actives have a fitted effect of over 50% in size; also: potency is read from the fitted curve at half-maximal effect); settings: recombinant CYP3A4, Luciferin-PPXE luminescence; series mostly up to 57.1 µM
Procedure, shortened: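 Luminescent readout of luciferin produced by CYP3A4 (20 nM) dealkylation of Luciferin-PPXE, 25 uM (its KM). NADPH-driven reaction ran 60 min at RT after 10 min compound preincubation; data scaled to 57 uM ketoconazole as 100% inhibition.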

[14] = molecular target: Cytochrome P450 2D6 (Homo sapiens) (UniProt P10635); test: qHTS Assay for Inhibitors and Substrates of Cytochrome P450 2D6 (AID 891; active = well fitted curve in the direction sought with a large enough effect; an effect the other way counts as inactive or inconclusive; also: potency is read from the fitted curve at half-maximal effect; nearly all actives have a fitted effect of over 60% in size); settings: recombinant CYP2D6, luciferin-ME EGE luminescence; series mostly up to 57.1 µM
Procedure, shortened: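 Luminescent read-out of luciferin formed by 5 nM human CYP2D6 demethylating 30 uM Luciferin-ME EGE (Km level) over 60 min at room temperature after NADPH regeneration addition. Data normalized to full inhibition by 1.43 uM quinidine.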

[15] = molecular target: Glucocorticoid receptor (Homo sapiens) (UniProt P04150); test: GR-GFP Redistribution (AID 450;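 active = compounds whose dose series gives a full or clear partial fitted curve of increased nuclear translocation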; also: potency is read from the fitted curve at half-maximal effect); settings: U2OS GR-GFP nuclear translocation, laser cytometry, 2 h
[16] = Confirmation and Secondary Assay for Modulators of Hemoglobin Beta Chain Splicing at IVS2 654 locus (AID 910; active = well fitted curve in the direction sought with a large enough effect; an effect the other way counts as inactive or inconclusive;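 also: HeLa cells stably carrying EGFP split by mutant beta-globin IVS2-654 intron; % of control where 0% means no effect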); settings: HeLa EGFP-654 splicing reporter, GFP fluorescence, 48 h; series mostly up to 38.3 µM
Procedure, shortened: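 HeLa cells stably expressing EGFP interrupted by β-globin IVS2-654 intron, seeded overnight in Opti-MEM/2% FCS, then treated 2 days at 37 °C. Restored splicing read as total peak GFP intensity per well by laser scanning cytometry (488 nm excitation, 500–520 nm emission); 500 nM antisense PNA as control.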

[17] = molecular target: Ubiquitin carboxyl-terminal hydrolase 1 (Homo sapiens) (UniProt O94782); test: Inhibitors of USP1/UAF1: Pilot qHTS (AID 504865; active = well fitted curve in the direction sought with a large enough effect; an effect the other way counts as inactive or inconclusive;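 also: rhodamine fluorescence freed from ubiquitin-rhodamine substrate followed over time; top concentration of the series differs between compounds; % is scaled to controls: 0 for no effect and ±100 for the full control effect; nearly all actives have a fitted effect of over 35% in size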); settings: purified USP1/UAF1, Ub-rhodamine cleavage fluorescence; series mostly up to 54.9 µM
Procedure, shortened: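 1nM USP1/UAF1 + cpd, 15 min RT; start w/ Ub-Rho 150nM final; kinetic FL 480/540 nm, 6 reads q60 s. Buffer 50mM HEPES pH 7.8, 0.5mM EDTA, 1mM TCEP, 0.01% Tween-20, 0.1 mg/ml BSA.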

[18] = NFAT Signaling Pathway (AID 444); settings: Jurkat NFAT-bla M1, carbachol, beta-lactamase ratio, 5 h; at 7.69 µM (top of the series) unless noted
Procedure, shortened: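 Jurkat cells with NFAT-driven β-lactamase reporter and co-expressed M1 receptor, stimulated with carbachol (final 1 uM, ~EC50), compound titration, 5 h at 37 °C. CCF4 loaded 1 h at RT; 460/530 nm ratio gave %activity and AC50.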

[19] = measured here: cell count channel max response
[20] = measured here: lipid channel max response

Chain of 3',5'-cyclic-AMP phosphodiesterase 4B (Homo sapiens) (Q07343 whole entry, looked up): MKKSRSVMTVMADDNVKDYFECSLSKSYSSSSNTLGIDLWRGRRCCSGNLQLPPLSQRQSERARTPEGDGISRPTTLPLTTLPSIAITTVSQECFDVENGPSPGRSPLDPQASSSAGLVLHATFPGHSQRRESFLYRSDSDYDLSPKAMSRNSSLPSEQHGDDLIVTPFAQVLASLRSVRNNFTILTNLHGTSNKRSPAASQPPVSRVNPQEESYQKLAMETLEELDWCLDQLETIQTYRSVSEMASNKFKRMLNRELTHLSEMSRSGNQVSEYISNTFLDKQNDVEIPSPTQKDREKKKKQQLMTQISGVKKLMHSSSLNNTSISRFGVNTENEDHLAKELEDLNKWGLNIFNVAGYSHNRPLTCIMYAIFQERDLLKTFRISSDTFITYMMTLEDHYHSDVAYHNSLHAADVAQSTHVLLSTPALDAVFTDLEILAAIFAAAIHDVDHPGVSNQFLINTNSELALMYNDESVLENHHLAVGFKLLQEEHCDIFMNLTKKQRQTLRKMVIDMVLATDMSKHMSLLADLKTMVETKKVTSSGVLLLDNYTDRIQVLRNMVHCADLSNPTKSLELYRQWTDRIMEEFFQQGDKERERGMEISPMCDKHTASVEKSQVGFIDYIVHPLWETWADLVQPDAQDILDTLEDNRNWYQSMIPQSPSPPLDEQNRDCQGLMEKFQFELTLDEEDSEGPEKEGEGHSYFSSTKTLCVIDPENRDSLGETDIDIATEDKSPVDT
Chain of Cytochrome P450 3A4 (Homo sapiens) (P08684 whole entry, looked up): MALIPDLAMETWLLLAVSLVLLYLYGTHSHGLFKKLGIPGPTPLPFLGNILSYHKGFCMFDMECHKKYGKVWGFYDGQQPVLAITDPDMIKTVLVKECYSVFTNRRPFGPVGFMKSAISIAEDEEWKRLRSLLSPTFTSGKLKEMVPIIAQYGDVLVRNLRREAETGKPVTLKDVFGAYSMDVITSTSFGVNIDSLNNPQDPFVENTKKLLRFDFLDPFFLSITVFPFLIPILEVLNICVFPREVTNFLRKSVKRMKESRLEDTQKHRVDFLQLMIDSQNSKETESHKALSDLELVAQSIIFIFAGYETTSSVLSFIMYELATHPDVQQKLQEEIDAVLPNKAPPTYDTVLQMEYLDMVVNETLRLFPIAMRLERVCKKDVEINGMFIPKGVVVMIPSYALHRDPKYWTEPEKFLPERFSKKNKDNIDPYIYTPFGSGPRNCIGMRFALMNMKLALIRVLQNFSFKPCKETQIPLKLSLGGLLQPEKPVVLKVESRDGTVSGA
Chain of Lysosomal acid glucosylceramidase (Homo sapiens) (P04062 whole entry, looked up): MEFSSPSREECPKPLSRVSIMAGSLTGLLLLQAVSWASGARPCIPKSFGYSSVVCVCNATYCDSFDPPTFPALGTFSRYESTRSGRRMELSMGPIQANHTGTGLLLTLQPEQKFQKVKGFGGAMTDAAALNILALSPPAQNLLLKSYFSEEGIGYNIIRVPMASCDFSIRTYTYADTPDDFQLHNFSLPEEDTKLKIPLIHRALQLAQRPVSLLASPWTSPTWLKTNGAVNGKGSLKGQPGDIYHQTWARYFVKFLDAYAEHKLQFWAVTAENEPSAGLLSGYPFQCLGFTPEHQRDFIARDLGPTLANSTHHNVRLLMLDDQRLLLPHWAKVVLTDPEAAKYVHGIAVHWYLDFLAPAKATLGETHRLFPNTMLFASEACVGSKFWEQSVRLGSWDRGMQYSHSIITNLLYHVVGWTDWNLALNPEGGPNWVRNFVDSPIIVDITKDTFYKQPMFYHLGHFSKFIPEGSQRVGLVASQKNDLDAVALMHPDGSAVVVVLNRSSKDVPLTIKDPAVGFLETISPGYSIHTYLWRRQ
Chain of Cytochrome P450 1A2 (Homo sapiens) (P05177 whole entry, looked up): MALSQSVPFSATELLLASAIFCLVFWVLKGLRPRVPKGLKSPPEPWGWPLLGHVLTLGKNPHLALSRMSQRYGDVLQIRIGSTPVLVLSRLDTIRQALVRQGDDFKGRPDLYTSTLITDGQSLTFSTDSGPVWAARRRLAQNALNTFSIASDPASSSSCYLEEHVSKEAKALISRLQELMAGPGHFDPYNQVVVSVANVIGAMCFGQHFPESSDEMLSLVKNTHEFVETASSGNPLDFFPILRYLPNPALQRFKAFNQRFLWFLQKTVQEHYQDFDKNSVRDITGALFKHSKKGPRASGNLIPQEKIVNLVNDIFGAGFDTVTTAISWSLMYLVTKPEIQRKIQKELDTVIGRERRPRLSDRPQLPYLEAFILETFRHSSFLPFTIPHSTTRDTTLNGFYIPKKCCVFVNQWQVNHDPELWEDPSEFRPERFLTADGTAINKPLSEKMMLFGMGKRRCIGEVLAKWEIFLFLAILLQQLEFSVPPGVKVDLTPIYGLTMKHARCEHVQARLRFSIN
Chain of Glucocorticoid receptor (Homo sapiens) (P04150 whole entry, looked up, the tested form may be a part): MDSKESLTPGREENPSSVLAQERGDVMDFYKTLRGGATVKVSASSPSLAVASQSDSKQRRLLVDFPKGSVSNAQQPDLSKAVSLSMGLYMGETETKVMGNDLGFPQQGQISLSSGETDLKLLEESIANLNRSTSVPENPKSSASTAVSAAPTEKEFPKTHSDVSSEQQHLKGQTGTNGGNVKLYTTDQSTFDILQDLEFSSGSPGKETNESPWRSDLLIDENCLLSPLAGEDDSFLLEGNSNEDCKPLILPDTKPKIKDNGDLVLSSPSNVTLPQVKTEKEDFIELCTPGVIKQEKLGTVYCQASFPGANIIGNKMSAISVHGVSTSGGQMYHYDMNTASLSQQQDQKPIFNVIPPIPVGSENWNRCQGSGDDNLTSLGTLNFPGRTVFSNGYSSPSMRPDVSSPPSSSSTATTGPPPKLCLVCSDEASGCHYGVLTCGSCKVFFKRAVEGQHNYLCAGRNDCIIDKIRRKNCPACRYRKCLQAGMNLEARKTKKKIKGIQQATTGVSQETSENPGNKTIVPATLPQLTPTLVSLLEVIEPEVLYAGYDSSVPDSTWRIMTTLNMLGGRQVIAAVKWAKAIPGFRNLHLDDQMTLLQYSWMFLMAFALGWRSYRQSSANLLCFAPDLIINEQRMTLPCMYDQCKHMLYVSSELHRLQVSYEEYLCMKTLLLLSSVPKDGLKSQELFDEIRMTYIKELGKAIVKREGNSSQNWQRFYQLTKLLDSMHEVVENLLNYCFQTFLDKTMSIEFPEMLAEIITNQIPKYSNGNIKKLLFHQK
Chain of Cytochrome P450 2C19 (Homo sapiens) (P33261 whole entry, looked up): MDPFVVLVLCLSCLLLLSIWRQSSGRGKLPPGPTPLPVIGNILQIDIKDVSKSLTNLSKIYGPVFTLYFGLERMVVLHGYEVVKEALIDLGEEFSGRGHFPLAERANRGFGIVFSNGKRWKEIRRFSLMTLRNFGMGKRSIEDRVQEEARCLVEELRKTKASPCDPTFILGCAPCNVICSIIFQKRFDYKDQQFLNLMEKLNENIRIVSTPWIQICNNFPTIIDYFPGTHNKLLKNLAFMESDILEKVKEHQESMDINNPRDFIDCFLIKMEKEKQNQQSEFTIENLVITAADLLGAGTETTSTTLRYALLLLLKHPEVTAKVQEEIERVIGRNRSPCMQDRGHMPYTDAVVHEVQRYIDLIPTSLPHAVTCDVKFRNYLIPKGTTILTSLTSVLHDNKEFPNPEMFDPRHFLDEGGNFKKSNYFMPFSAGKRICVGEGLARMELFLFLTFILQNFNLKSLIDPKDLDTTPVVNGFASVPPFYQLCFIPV
Chain of Cytochrome P450 2D6 (Homo sapiens) (P10635 whole entry, looked up): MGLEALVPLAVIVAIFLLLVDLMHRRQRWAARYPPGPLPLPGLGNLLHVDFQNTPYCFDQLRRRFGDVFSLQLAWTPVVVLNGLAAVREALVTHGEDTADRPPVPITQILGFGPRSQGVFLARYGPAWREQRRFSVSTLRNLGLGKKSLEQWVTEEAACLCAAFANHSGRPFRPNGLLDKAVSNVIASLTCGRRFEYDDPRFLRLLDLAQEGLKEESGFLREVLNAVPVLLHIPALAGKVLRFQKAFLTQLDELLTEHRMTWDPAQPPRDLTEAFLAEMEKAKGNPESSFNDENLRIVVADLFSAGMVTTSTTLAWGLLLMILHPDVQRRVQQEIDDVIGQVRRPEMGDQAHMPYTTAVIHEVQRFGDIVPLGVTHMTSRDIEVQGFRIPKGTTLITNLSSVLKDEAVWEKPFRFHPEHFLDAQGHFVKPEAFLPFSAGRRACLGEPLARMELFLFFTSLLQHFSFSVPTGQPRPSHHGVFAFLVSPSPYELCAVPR
Chain of Ubiquitin carboxyl-terminal hydrolase 1 (Homo sapiens) (O94782 whole entry, looked up): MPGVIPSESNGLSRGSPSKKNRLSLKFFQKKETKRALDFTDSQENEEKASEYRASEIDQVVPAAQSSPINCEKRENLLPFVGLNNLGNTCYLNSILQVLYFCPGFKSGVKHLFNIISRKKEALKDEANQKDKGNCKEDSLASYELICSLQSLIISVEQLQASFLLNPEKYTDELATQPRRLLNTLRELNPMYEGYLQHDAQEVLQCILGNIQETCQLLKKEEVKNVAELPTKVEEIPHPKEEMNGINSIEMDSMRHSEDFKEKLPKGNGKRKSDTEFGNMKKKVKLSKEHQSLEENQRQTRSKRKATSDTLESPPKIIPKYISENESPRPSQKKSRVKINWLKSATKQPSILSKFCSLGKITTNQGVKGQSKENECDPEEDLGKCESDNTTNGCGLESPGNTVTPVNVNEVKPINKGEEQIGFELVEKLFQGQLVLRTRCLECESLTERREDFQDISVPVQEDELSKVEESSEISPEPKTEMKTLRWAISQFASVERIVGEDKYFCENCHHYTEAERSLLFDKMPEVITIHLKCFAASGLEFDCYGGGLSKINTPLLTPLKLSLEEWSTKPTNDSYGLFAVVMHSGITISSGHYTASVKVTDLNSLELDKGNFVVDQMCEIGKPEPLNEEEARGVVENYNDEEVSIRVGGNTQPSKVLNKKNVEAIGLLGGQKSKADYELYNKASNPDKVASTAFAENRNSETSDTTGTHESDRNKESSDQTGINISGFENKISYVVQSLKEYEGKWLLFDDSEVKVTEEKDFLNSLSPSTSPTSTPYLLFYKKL

O=S(=O)(c1ccccc1)N1CCC2(CCN(Cc3ccccc3)CC2)CC1
18.1%: max response [9, 19]
inactive: Potency [1] > 11.4 µM | activity change, negative = inhibition [2] 5.55% | Potency [3] | activity, negative = inhibition [4] 1.04% | Potency [5] > 46 µM | Potency [6] | Potency [7] | activation [8] 14.1% | activity change, negative = inhibition [9] 3.53% | outcome [10]
22.9%: max response [9, 20]

O=C(Nc1ccccc1)N1CC[C@@]2(CCCN(C(=O)c3cc(C(F)(F)F)cc(C(F)(F)F)c3)C2)C1
active: Potency [3] 25.1 µM
inactive: Potency [1] > 11.4 µM | activity change, negative = inhibition [2] -5.62% | activity, negative = inhibition [4] -6.2% | Potency [5] > 46 µM | Potency [6] | Potency [7] | Potency [11] | Potency [12] | activity change, negative = inhibition [9] 4.15% | outcome [10]
6.94%: max response [9, 20]
-0.407%: max response [9, 19]

N#Cc1ccc(CN2CC3(CCN(C(=O)c4cccc(F)c4)CC3)C2)cc1
2.82%: max response [9, 19]
inactive: Potency [1] > 11.4 µM | activity change, negative = inhibition [2] 20.2% | activity, negative = inhibition [4] -1.68% | Potency [5] > 46 µM | Potency [7] | Potency [13] | activity change, negative = inhibition [9] -2.25% | outcome [10]
3.31%: max response [9, 20]
active: Potency [3] 3.98 µM | Potency [12] 2 µM

COc1ccccc1CN1CCCC2(CCN(C(=O)c3csnn3)CC2)C1
21.2%: max response [9, 20]
9.62%: max response [9, 19]
inactive: Potency [1] > 11.4 µM | activity change, negative = inhibition [2] 3.73% | Potency [3] | activity, negative = inhibition [4] 0.773% | Potency [5] > 46 µM | Potency [6] | Potency [7] | Potency [11] | activation [8] 12.1% | activity change, negative = inhibition [9] 6.98% | outcome [10]

COc1ccccc1CN1CCC2(CC1)CCN(C(=O)c1c(C)noc1C)CC2
active: Potency [14] 7.94 µM
18.8%: max response [9, 20]
11.3%: max response [9, 19]
inactive: Potency [1] > 11.4 µM | activity change, negative = inhibition [2] 4.81% | Potency [3] | activity, negative = inhibition [4] -4.2% | Potency [5] > 46 µM | Potency [6] | Potency [7] | activity change, negative = inhibition [9] 1.42% | outcome [10]

COC(=O)N1CCC2(CCCN(Cc3ccc(C#N)cc3)C2)CC1
12.9%: max response [9, 20]
active: Potency [14] 0.316 µM
inactive: Potency [1] > 11.4 µM | activity change, negative = inhibition [2] -3.68% | Potency [3] | activity, negative = inhibition [4] -2.36% | Potency [5] > 46 µM | Potency [6] | Potency [7] | Potency [11] | activity change, negative = inhibition [9] -1.17% | outcome [10]
13.4%: max response [9, 19]

CS(=O)(=O)Nc1cccc(-c2nc(NCc3cccs3)c3ccccc3n2)c1
-2.81%: max response [9, 20]
-9.8%: max response [9, 19]
active: Potency [3] 1 µM | Potency [13] 3.16 µM
inactive: Potency [1] > 2.29 µM | activity change, negative = inhibition [2] -19.7% | Potency [15] > 46 µM | Potency [5] > 46 µM | Potency [6] | Potency [11] | Potency [16] | activity change, negative = inhibition [9] 6.98% | Potency [17] | outcome [10]

CC(=O)N1CCC2(CC1)CN(C(=O)Nc1cccc(C#N)c1)C2
inactive: Potency [1] > 11.4 µM | activity change, negative = inhibition [2] -2.26% | activity change, negative = inhibition [18] 4.7% | activity, negative = inhibition [4] 11.4% | Potency [5] > 46 µM | Potency [6] | Potency [7] | activity change, negative = inhibition [9] 2.51% | outcome [10]
-2.48%: max response [9, 19]
1.82%: max response [9, 20]

N#Cc1ccc(CN2CC[C@@]3(CCCN(C(=O)c4ccncc4)C3)C2)cc1
inactive: Potency [1] > 11.4 µM | activity change, negative = inhibition [2] -10.1% | activity change, negative = inhibition [18] -7.12% | activity, negative = inhibition [4] 8.24% | Potency [5] > 46 µM | Potency [6] | Potency [7] | activity change, negative = inhibition [9] 4.36% | outcome [10]
17.6%: max response [9, 19]
26%: max response [9, 20]

— PubChem BioAssay (NCATS)
